Molecules are shown by their SMILES. Compounds without any hit were thinned out: in the full panel of roughly 83,000, 20% have a hit.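 A percent growth of 40 corresponds to 60% growth inhibition; 0 means no net growth; -100 means all cells died. Active threshold: below 10.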 Values without a mark were called inactive. Calls of active or inactive are those of the source.

The assay deals with MDA-MB-468 breast. As to the kind of experiment: NCI-60 one-dose screen, 48 h (100 = growth as untreated, 0 = no growth, -100 = all killed). The note with it: 10 µM unless noted.
For `COc1ccc(/C=N\NC(=O)CN2CCN(c3cc4c(cc3F)c(=O)c(C(=O)N/N=C/c3ccc(OC)c(OC)c3)cn4C3CC3)CC2)cc1OC`, the growth was -27.6% (active).

In the case of `NCCCOc1cc(Cl)ccc1NC(=O)c1cc2ccccc2cc1OCCCN`, the growth was -85.3% (active). The value for `COc1ccc(NC(=O)c2cc(OC)c(OC)c(OC)c2)cc1O` was 29.8%; that for `CCS(=O)(=O)Nc1ccc(C(=O)CC2(O)C(=O)Nc3ccccc32)cc1` (stereo not given) was 95.4%. Take `N/C(=N\C(N)=N\c1nc2ccccc2s1)c1ccncc1`: the growth was 56.6%. The result for `Nc1cccc2cccc([N+](=O)[O-])c12` reads 109%; that for `CCOC(=O)c1c(C)[nH]c(C)c1C=O`, 99.1%; that for `O=C(/C=C/c1cccc(Cl)c1)OCc1ccc2cc1OCC#C/C=C\C#CCO2`, 79.2%.

As for `Cc1ccc2nc3nc4ccc[nH]c4cc3c2c1`, the growth is -57.7% (active). The result for `CNC(=O)c1cc(-c2ccc(NC(=O)Nc3ccc(N4CCN(C)CC4)c(C(F)(F)F)c3)cc2)nc2cccnc12` reads -73.8% (active); that for `S=C1CCSC(=S)N1CCCN1C(=S)CCSC1=S`, 37.8%. The result for `O=C1C[C@H](N2C(=O)c3ccccc3S2(=O)=O)C2CO[C@@H]1O2` reads 80.3%; that for `COc1cccc(NC(=O)Cn2cc(CN3CCN(c4ccnc5cc(Cl)ccc45)CC3)nn2)c1`, 84.1%; that for `COC1=CC(c2ccc[nH]2)=N/C1=C\c1[nH]c(C)c(C(=O)OC(C)C)c1C`, -74.1% (active). The result for `CN1C(=O)C2(SCC(C(=O)NCc3ccccc3)N2C(=O)C2CCCCC2)c2ccccc21` (stereo not given) reads 98.2%; that for `COc1cc2c(C#N)n3c(c2cc1OC)C(=O)C(c1ccccc1)Oc1ccccc1-3` (stereo not given), 74.5%.

For the compound `COc1cc(CO)cc2cc3ccccc3nc12`, the growth is 40.8%. In the case of `COc1ccccc1N1CCN(C(=S)Nc2ccccc2)CC1`, the growth was 97%.

As to `Cn1c(=O)c2nc3c(=O)n(C)c(=O)n(C)c3nc2n(C)c1=O`, the growth is 92.1%. The value for `Cn1c(NCCc2ccc(O)c(O)c2)nc2c1c(=O)n(Cc1ccc(Br)cc1)c(=O)n2C` was 43.3%; that for `COc1cc(-c2ccc(-c3ccc(C(=N)N)nc3)s2)cc(OC)c1OC` was 22.4%; that for `CC(C)SC1=NC(=C(C(=N1)NC2=ClC=CC=C2)C#N)C3=CC=CC=C3` was 43%. The result for `N#Cc1c2ccccc2nc2ccccc12` reads 84.5%. The result for `Cc1cccc2nc3ccccc3c(Nc3ccc(NS(C)(=O)=O)cc3)c12` reads 67.9%. `C#CC[C@@H]1C[C@]2(C)[C@H]3CC[C@@H]4[C@H]5C(C(=C)C)CC[C@]5(C(=O)NCCCCCCCCN)CC[C@@]4(C)[C@]3(C)CC[C@H]2C(C)(C)[C@H]1OC(C)=O` (stereo not given in full): the growth was 105%.

As to `OCCSc1ccc(Cl)cc1`, the growth was 106%. The result for `Cc1ccc(Cc2cnc(NC(=O)c3cc(C)oc3C)s2)cc1` reads 31.5%. The value for `O=C1c2ccccc2C(=O)c2c1oc1c2c(=O)[nH]c2ccc(Cl)cc21` was -32.4% (active).

As for `c1ccc(-c2oc(-c3ccccc3)c(CN3CCCCC3)c2CN2CCCCC2)cc1`, the growth is -35.9% (active). The value for `CC(=O)Nc1ccc(S(=O)(=O)n2ccc(-c3ccc4c(c3)CCC(C)(C)O4)n2)cc1` was 24.9%. The value for `CC(C)Oc1nc2c(c(=O)n(C)c(=O)n2C)n1C` was 109%; that for `O=C(CSc1nccc(=O)[nH]1)Nc1ccc(-c2nc3ccccc3[nH]2)cc1` was 118%; that for `C=CCn1c(SCC(=O)Nc2ccc(C(=O)/C=C/c3ccc(Cl)cc3)cc2)nnc1-c1cc(-c2ccc(S(N)(=O)=O)cc2)nc2ccccc12` was 90.2%. For the compound `c1ccc(-c2n(Cc3ccc4ccccc4c3)cc[n+]2Cc2ccc3ccccc3c2)cc1`, the growth was -65.5% (active).

For `CN1CCN(c2ccc3cc(-c4nc5ccccc5[nH]4)c(=O)oc3c2)CC1`, the growth is 68.3%. The value for `O=C1/C=C/[C@@H](O)[C@@H]2C[C@@H](O)C[C@H]2/C=C/CCC[C@H](CCO)O1` was -54.5% (active); that for `CC(C)N(CCOc1ccc(-c2nc3sccn3c2-c2ccnc(S(C)(=O)=O)n2)cc1)C(C)C` was 9.31% (active); that for `CC(C)(c1ccccc1)c1cc(O)c(C(C)(C)c2ccccc2)cc1O` was 26.4%. The value for `CN(C)Cc1cccs1` was 87.2%. With `Nc1nc(Nc2ccccc2SSc2ccccc2Nc2nc(N)nc(-c3cccs3)n2)nc(-c2ccsc2)n1`, the growth was 115%.
